The values that follow come from PubChem BioAssay (NCI).

Test systems include SR leukemia; RPMI-8226 leukemia; OVCAR-8 ovarian; OVCAR-5 ovarian; OVCAR-4 ovarian; SK-OV-3 ovarian; IGROV1 ovarian; OVCAR-3 ovarian; HS 578T breast; NCI/ADR-RES ovarian; T-47D breast; BT-549 breast; MDA-MB-435 melanoma; SW-620 colon; MCF7 breast; HCT-116 colon; HCC-2998 colon; KM12 colon; MDA-MB-468 breast.
What all share (assay): NCI-60 one-dose screen, 48 h (100 = growth as untreated, 0 = no growth, -100 = all killed)
Common to all, as to conditions: 10 µM unless noted

SMILES strings stand for the structures. The panel holds about 83,000 compounds, 20% with a hit somewhere; the sample as a whole holds those more often.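 The endpoint reported here, percent growth, reads 100 for growth as untreated, 0 for no net growth and -100 for all cells dead.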 A number with no mark means an inactive call. Active and inactive are the calls of the source. The calls were made as follows: active = growth percent below 10; inactive = the rest.

With `CCCCn1c(O)c(N=Nc2nc(-c3cc4ccccc4oc3=O)cs2)c2cc(Br)ccc21`, the growth in the experiment with SR leukemia is 103%; in the experiment with RPMI-8226 leukemia, 108%; in the experiment with OVCAR-8 ovarian it was 113%; in the experiment with OVCAR-5 ovarian, 96.2%; in the experiment on OVCAR-4 ovarian, 111%; in the experiment on SK-OV-3 ovarian, 124%. The growth in the experiment with IGROV1 ovarian was 114%; with OVCAR-3 ovarian, 99.1%; in the experiment with HS 578T breast it was 108%; in the experiment on NCI/ADR-RES ovarian, 102%; with T-47D breast, 107%; with BT-549 breast, 132%. The growth was 111% in the experiment on MDA-MB-435 melanoma; 114% in the experiment on SW-620 colon; 89.8% with MCF7 breast; 107% in the experiment with HCT-116 colon; 111% in the experiment with HCC-2998 colon; 114% in the experiment with KM12 colon. For the same compound, in the experiment on MDA-MB-468 breast, the growth was 113%.
On to `O=c1cc(-c2ccccc2)oc2cc(OCCCC[P+](c3ccccc3)(c3ccccc3)c3ccccc3)cc(O)c12`, for which the growth was -39.8% (active) in the experiment on SR leukemia; -66.7% (active) in the experiment on RPMI-8226 leukemia; -61.1% (active) in the experiment on OVCAR-8 ovarian; -97.7% (active) in the experiment on OVCAR-5 ovarian; -69.1% (active) in the experiment on OVCAR-4 ovarian; -83.4% (active) in the experiment on SK-OV-3 ovarian. Besides, the growth was -75.7% (active) in the experiment with IGROV1 ovarian; -94% (active) with OVCAR-3 ovarian; -35.2% (active) with HS 578T breast; -68.3% (active) with NCI/ADR-RES ovarian; -62.5% (active) with T-47D breast; -83% (active) with BT-549 breast. Moreover, the growth with MDA-MB-435 melanoma was -67.5% (active); in the experiment on SW-620 colon, -81.7% (active); with MCF7 breast, -79.1% (active); in the experiment on HCT-116 colon, -58.1% (active); in the experiment with HCC-2998 colon, -93.1% (active); in the experiment on KM12 colon, -85.2% (active). In addition, in the experiment on MDA-MB-468 breast, the growth was -84.9% (active).
`Cn1cc(-c2cc(N)n3nc(-c4cn(C)c5ccccc45)cc3n2)c2cc(Br)ccc21`: the growth is 7.44% (active) in the experiment with SR leukemia; 0.257% (active) in the experiment with RPMI-8226 leukemia; -91.9% (active) in the experiment with OVCAR-8 ovarian; 5.47% (active) with OVCAR-5 ovarian; -25.6% (active) with OVCAR-4 ovarian; 38.9% in the experiment with SK-OV-3 ovarian. For the same compound, the growth with IGROV1 ovarian was -3.64% (active); with OVCAR-3 ovarian it was -46.3% (active); in the experiment on HS 578T breast, -7.42% (active); in the experiment on NCI/ADR-RES ovarian, -13.9% (active); with T-47D breast, -37.7% (active); in the experiment on BT-549 breast, 38%. For the same compound, the growth with MDA-MB-435 melanoma is -72.6% (active); in the experiment on SW-620 colon, -10.6% (active); in the experiment on MCF7 breast it was -74.1% (active); in the experiment with HCT-116 colon, -92.9% (active); with HCC-2998 colon, -70.2% (active); with KM12 colon, -60.4% (active). In addition, the growth in the experiment on MDA-MB-468 breast is -24.9% (active).
Turning to `CC(C)Sc1nc(NCCc2c[nH]c3ccccc23)c(C#N)c(-c2ccc(F)cc2)n1`, the growth was -19.8% (active) with SR leukemia; 14.1% in the experiment on RPMI-8226 leukemia; 57.3% in the experiment on OVCAR-8 ovarian; 81.9% with OVCAR-5 ovarian; 59.1% in the experiment on OVCAR-4 ovarian; 76.9% in the experiment with SK-OV-3 ovarian. In addition, the growth was 90.4% in the experiment on IGROV1 ovarian; 58.1% in the experiment on OVCAR-3 ovarian; 43% in the experiment with HS 578T breast; 29.5% with NCI/ADR-RES ovarian; 20.8% in the experiment with T-47D breast; 65% with BT-549 breast. The growth was 58.7% in the experiment with MDA-MB-435 melanoma; 6.5% (active) in the experiment with SW-620 colon; 4.29% (active) in the experiment on MCF7 breast; 3.83% (active) in the experiment with HCT-116 colon; 21.5% in the experiment with HCC-2998 colon; 15.7% with KM12 colon. Moreover, in the experiment on MDA-MB-468 breast, the growth was 2.22% (active).
For the compound `COc1ccc(NC(=O)[C@H](C)N)cc1C(=O)Nc1cccc(C2CC(=O)c3c(cc(OC)c(OC)c3OC)O2)c1` (some centres not stated), the growth in the experiment with SR leukemia is 63.8%; with RPMI-8226 leukemia it was 55.3%; in the experiment on OVCAR-8 ovarian, 68.8%; in the experiment on OVCAR-5 ovarian it was 104%; in the experiment on OVCAR-4 ovarian, 81.7%; in the experiment on SK-OV-3 ovarian, 146%. For the same compound, the growth is 98.7% in the experiment on IGROV1 ovarian; 91.9% in the experiment with OVCAR-3 ovarian; 95.8% in the experiment with HS 578T breast; 86.1% with NCI/ADR-RES ovarian; 53.7% in the experiment on T-47D breast; 67.3% in the experiment with BT-549 breast. Moreover, the growth in the experiment with MDA-MB-435 melanoma is 93.2%; in the experiment on SW-620 colon, 99.4%; in the experiment on MCF7 breast it was 72.1%; in the experiment with HCT-116 colon it was 93.9%; in the experiment on HCC-2998 colon, 109%; in the experiment with KM12 colon, 87%. For the same compound, the growth in the experiment with MDA-MB-468 breast was 76.1%.
Turning to `CN(C)c1nc(NCCNS(=O)(=O)c2ccc(C3=Nc4c(N)nc(N)nc4NC(c4ccc(C(F)(F)F)cc4)C3)cc2)nc(Nc2ccc(F)cc2)n1` (configuration not stated), the growth in the experiment with SR leukemia was -23.2% (active); with RPMI-8226 leukemia it was -13.1% (active); in the experiment with OVCAR-8 ovarian it was 32.8%; in the experiment on OVCAR-5 ovarian, 29.5%; with OVCAR-4 ovarian, 31.3%; with SK-OV-3 ovarian, 49.8%. For the same compound, the growth in the experiment with IGROV1 ovarian is 35.8%; in the experiment with OVCAR-3 ovarian it was 23%; in the experiment on HS 578T breast, 27.1%; in the experiment on NCI/ADR-RES ovarian, 92.9%; with T-47D breast, 9.22% (active); in the experiment on BT-549 breast it was 19.3%. Further, the growth in the experiment with MDA-MB-435 melanoma was 9.17% (active); with SW-620 colon, 11.7%; in the experiment with MCF7 breast, -28.2% (active); with HCT-116 colon, 2.12% (active); in the experiment on HCC-2998 colon, -32.1% (active); with KM12 colon, -4.83% (active). For the same compound, the growth in the experiment with MDA-MB-468 breast was -46.2% (active).
In the case of `COC(OC)C1=C(C)OC(N)=C(C#N)C12C(=O)Nc1ccccc12` (configuration not stated), the growth in the experiment with SR leukemia is 73%; in the experiment with RPMI-8226 leukemia it was 94.3%; in the experiment on OVCAR-8 ovarian, 91.9%; with OVCAR-5 ovarian, 112%; with OVCAR-4 ovarian it was 101%; in the experiment on SK-OV-3 ovarian, 111%. In addition, the growth in the experiment on IGROV1 ovarian is 92%; in the experiment with OVCAR-3 ovarian, 101%; with HS 578T breast it was 95.4%; in the experiment on NCI/ADR-RES ovarian it was 99.2%; with T-47D breast, 100%; in the experiment with BT-549 breast, 123%. In addition, the growth was 94.8% with MDA-MB-435 melanoma; 85.5% in the experiment with SW-620 colon; 60.7% in the experiment on MCF7 breast; 100% in the experiment on HCT-116 colon; 106% in the experiment with HCC-2998 colon; 95.3% in the experiment with KM12 colon. Further, the growth with MDA-MB-468 breast is 85.9%.
Turning to `CN(C)c1ccnc(CNCCSC2(c3ccc(C(F)(F)F)cc3)c3ccccc3CCc3ccccc32)c1`, the growth was -50.9% (active) with SR leukemia; -47.8% (active) in the experiment with RPMI-8226 leukemia; -87.3% (active) in the experiment with OVCAR-8 ovarian; -22.7% (active) with OVCAR-5 ovarian; 13.9% in the experiment with OVCAR-4 ovarian; -17.4% (active) in the experiment on SK-OV-3 ovarian. Further, the growth with IGROV1 ovarian is -5.42% (active); in the experiment on OVCAR-3 ovarian, -36.5% (active); with HS 578T breast it was -23.4% (active); in the experiment with NCI/ADR-RES ovarian it was -73.9% (active); in the experiment with T-47D breast, -55.8% (active); with BT-549 breast it was -15.2% (active). Also, the growth in the experiment with MDA-MB-435 melanoma is -80.6% (active); in the experiment on SW-620 colon, -66% (active); in the experiment on MCF7 breast it was -72% (active); in the experiment with HCT-116 colon it was -82.5% (active); with HCC-2998 colon, -91.6% (active); with KM12 colon, -66.3% (active). Moreover, in the experiment on MDA-MB-468 breast, the growth is -87.6% (active).
